Reference: PubChem BioAssay AID1240 (Sanford-Burnham Center for Chemical Genomics, 2008)
Screen size: about 50,000 compounds; about 800 (1.6%) showed an effect of 50% or more. The sample as a whole holds a higher share of strong results than the screen did.

The compounds below were run against Bcl-2-like protein 10 (Homo sapiens) (UniProt Q9HD36) (assay: TR3 peptide-Bcl-B binding displacers, biochemical primary FP assay, phenotype converters (AID 1240;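 also: 0% = Bcl-B with tracer peptide and DMSO and 100% = tracer peptide lacking Bcl-B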)). Settings: GST-Bcl-B / FITC-TR3 peptide fluorescence polarization; stronger effect = higher value; compound at 3.75 mg/L.
Sequence of Bcl-2-like protein 10 (Homo sapiens) (Q9HD36 whole entry, looked up): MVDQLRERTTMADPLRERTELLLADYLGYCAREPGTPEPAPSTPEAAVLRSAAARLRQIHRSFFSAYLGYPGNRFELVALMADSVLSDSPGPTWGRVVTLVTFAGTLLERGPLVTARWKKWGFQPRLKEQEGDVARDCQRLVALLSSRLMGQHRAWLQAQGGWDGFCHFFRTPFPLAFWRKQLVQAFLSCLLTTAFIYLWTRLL

| Structure (SMILES) | displacement [%] |
| --- | --- |
| COC(=O)c1ccc(C(=O)OC)c(NC(=O)/C=C/c2ccc(Cl)cc2)c1 | -6.4 |
| COc1ccc(N(CC(=O)NC2CCCCC2)S(=O)(=O)c2ccccc2)cc1Cl | 7.2 |
| COc1ccc(-c2ccc(/C=C/C(=O)c3cc4ccccc4o3)o2)cc1 | -52.6 |
| Cc1ccc(NC(=S)NC(=O)c2ccccc2)cc1Br | 9 |
| CC1=C(C(=O)Nc2cc(Cl)ccc2C)C(c2ccccc2Br)NC(=S)N1 (stereo not drawn) | -8.3 |
| N#C/C(=C\c1ccc(-c2cccc([N+](=O)[O-])c2)o1)C(=O)N1CCOCC1 | -3.5 |
| COc1ccccc1NC(=O)C1=C(C)NC(=O)NC1c1cccc([N+](=O)[O-])c1 (stereo not drawn) | -7.1 |
| Cc1ccc(/C=C2\N=C(c3ccc(Cl)cc3)OC2=O)cc1 | 0 |
| CC(C)(C)c1cc(C2=C(N3CCOCC3)C(=O)c3ccccc3C2=O)cc(C(C)(C)C)c1O | 11.6 |
| COc1ccc(CC(=O)Nc2ccc(Br)c(C)c2)cc1 | 7.5 |
| COc1cc(NC(=O)c2cc(-c3cccs3)nc3ccccc23)c(OC)cc1Cl | 55.2 |
| CCCCOc1ccc(/C=C2\SC(=S)N(C(C)C(=O)O)C2=O)cc1OC (stereo not drawn) | 3.8 |
| COc1cc([N+](=O)[O-])ccc1-c1ccc(/C=C2\C(=O)NC(=O)N(c3ccc(Cl)cc3)C2=O)o1 | 14 |
| CC(=O)Nc1ccc(I)cc1C | -5 |
| O=c1c2ccccc2nc(/C=C/c2ccc([N+](=O)[O-])cc2)n1Cc1ccccc1 | 118 |
| CCOC(=O)C1=C(c2ccccc2)N=c2s/c(=C\c3ccc(O)c(OC)c3)c(=O)n2C1c1ccccc1OC (stereo not drawn) | 43.3 |
| COc1ccc(/C=C2/SC(N)=NC2=O)c(OC)c1 | -3.2 |
| COc1ccc(NC(=O)CN2C(=O)/C(=C/c3cccc(Br)c3)SC2=S)cc1 | 11.6 |
| O=C1NC(=S)N/C1=C\c1ccccc1 | 0.7 |
| Nc1c(Cl)cc2c(c1Oc1ccccc1)C(=O)c1ccccc1C2=O | 8.6 |
| COc1ccccc1N1C(=O)c2cccc3c(N4CCN(C)CC4)ccc(c23)C1=O | 157 |
| COc1ccc(Br)cc1C1C(C(=O)OCCOC(C)C)=C(C)NC2=C1C(=O)CCC2 (stereo not drawn) | -2.6 |

| Structure (SMILES) | displacement [%] |
| --- | --- |
| COc1cc(/C=C2\N=C(c3cccc(Br)c3)OC2=O)cc(OC)c1OC | 72.6 |
| COC(=O)c1c(-c2cc(C)ccc2C)csc1N | -6.2 |
| CCOC(=O)CSc1nnc2c3ccccc3n(CC)c2n1 | -10.4 |
| O=c1[nH]c2ccc(Cl)cc2c(-c2ccccc2)c1N1CCOCC1 | -27.7 |
| CC1(C)CC(=O)C2=C(C1)Nc1ccccc1NC2c1ccc(-c2ccccc2[N+](=O)[O-])o1 (stereo not drawn) | -15.9 |
| CCOc1ccc(NC(=O)c2cc3cc(OC)ccc3oc2=O)cc1 | 13.8 |
| COc1c(Cl)ccc(Cl)c1C(=O)NCCc1ccccc1 | -18.4 |
| Cc1cccc(OCC(=O)Nc2ccc(C)c(C)c2)c1 | -13.9 |
| CN(C)CCCNC(=O)c1ccc2sc3cc(=O)c(N)cc-3nc2c1 | 44.6 |
| Cc1ccc(N2C(=O)C(=O)/C(=C(/O)c3ccccc3)C2c2ccc(O)cc2)cc1Cl (stereo not drawn) | -3.5 |
| Cc1ccc(-c2nc(-c3cc4cc([N+](=O)[O-])cc(Br)c4oc3=O)cs2)c(C)c1 | 95.2 |
| CCCCOc1ccc(C(=O)N2CCN(c3cccc(C)c3C)CC2)cc1 | -8.2 |
| O=C(Cc1cccs1)NCC1CCCO1 (stereo not drawn) | 14.5 |
| Cc1ccc(-c2csc(/C(C#N)=C/c3sccc3C)n2)cc1C | 11.7 |
| CC(=O)Nc1nonc1-c1nc2ccccc2n1Cc1ccc(C(C)(C)C)cc1 | 52.2 |
| Cc1cc(/C=N/N2C(=O)c3ccccc3C2=O)c(C)n1-c1ccccc1 | 11.4 |
| O=c1c2ccccc2nc(SCc2ccccc2)n1Cc1ccccc1 | -0.7 |
| COc1cc(/C=C(\C#N)c2nc3ccc(C)cc3[nH]2)cc(OC)c1OC(C)=O | -4.6 |
| COc1ccccc1OCCn1cc(/C=C2/C(=O)NC(=O)N(c3ccccc3)C2=O)c2ccccc21 | 1.6 |
| CCOc1ccc(Br)cc1/C=N\NC(=O)c1cc(C)[nH]n1 | -2.6 |
| O=C1OC(c2ccccc2)=C/C1=C\c1c(Cl)cccc1Cl | -5.8 |
| COc1ccc(OC)c2c1C(=O)c1ccccc1C2=O | 101 |

| Structure (SMILES) | displacement [%] |
| --- | --- |
| COC(=O)c1ccc(-n2ncnc2-c2ccc(Br)cc2)cc1 | -5.4 |
| CCc1ccccc1NC(=O)C(F)(Cl)C(F)(F)F (stereo not drawn) | -3.1 |
| C=CCN1C(=O)/C(=C\c2ccc(OCc3ccccc3)cc2)SC1=S | 11.4 |
| COc1ccc(/C(O)=C/c2nc3ccccc3oc2=O)cc1 | -1.7 |
| O=C1OC(c2ccccc2F)=N/C1=C\c1cccc(I)c1 | -0.4 |
| NNC(=O)CSc1nc2ccccc2n1Cc1ccccc1 | -9.6 |
| CN1C(=O)/C(=C\c2ccc(-c3ccc(F)c(Cl)c3)o2)SC1=S | 3.9 |
| COC(=O)c1cc(-c2ccc(Br)cc2)nc2ccccc12 | 0 |
| OC(CNCc1ccccc1)(c1ccccc1)c1ccc(Cl)cc1 (stereo not drawn) | -9.4 |
| Cc1ccc(/C=C/C(=O)Nc2cccc3cccnc23)o1 | 91.4 |
| O=C(NC(NC(=S)Nc1cccc2ccccc12)C(Cl)(Cl)Cl)c1ccccc1 (stereo not drawn) | 18.6 |
| Cc1ccc2c(nc3s/c(=C\c4cccc(Cl)c4Cl)c(=O)n32)c1C | -9.5 |
| CCOC(=O)C1=C(O)/C(=C\c2ccc(OC)cc2)N=C1C | 4.4 |
| COc1ccc(C(=O)Nc2cccc(NC(=O)c3ccc(F)cc3)c2)cc1Br | 2.2 |
| CCCOc1ccccc1/C=C1\N=C(c2ccccc2)OC1=O | 64 |
| CC(C)c1ccc(N2C(=O)NC(=O)/C(=C/c3ccc(O)c(O)c3)C2=O)cc1 | -20.3 |
| O=C(N1CCCCC1)C12CC3CCC(CC(C3)C1)C2 | 6.3 |
| COC(=O)C1=C(C)N(c2ccc(C)cc2)C(=O)/C1=C\c1ccc2c(c1)OCO2 | 107 |
| COC(=O)c1sc2nc(-c3ccccc3)nc(N3CCOCC3)c2c1C | 47.3 |
| Cc1ccc2nc(-c3ccc(NC(=O)c4ccc(S(=O)(=O)N5CCCC5)cc4)cc3)sc2c1 | -1.5 |
| CCCC1=NN2C(=N)/C(=C/c3ccc(-c4ccc([N+](=O)[O-])cc4C)o3)C(=O)N=C2S1 | 140 |
| N#C/C(=C(/O)CO/N=C/c1ccccc1Cl)c1nc2ccccc2[nH]1 | 53.6 |

| Structure (SMILES) | displacement [%] |
| --- | --- |
| O=C(/C=C/Nc1ccccn1)c1ccc(Br)cc1 | 3 |
| O=C(Nc1cc(Br)cc2cccnc12)c1ccc(Cl)cc1 | -7.2 |
| COc1ccc(OC)c(N=Cc2c(O)n(-c3ccccc3Cl)c(=O)[nH]c2=O)c1 | 98.7 |
| Clc1ccc(N2CCN(N=Cc3c(Cl)cccc3Cl)CC2)cc1 | 8.5 |
| O=C1NC(=O)C(=Cc2cn(CCOc3ccc(Br)cc3)c3ccccc23)C(=O)N1 | 73.8 |
| O=c1c2c(nc3cc(-c4cccs4)[nH]n13)CCS2 | 75.8 |
| O=c1n(Cc2ccccc2Cl)c2cc(N3CCOCC3)c([N+](=O)[O-])cc2n1Cc1ccccc1Cl | -9.7 |
| Cc1cccc(NC(=O)COc2ccccc2)n1 | 13.2 |
| CCOc1cc(/C=C2\C=C(c3ccc(C)cc3)OC2=O)ccc1OC(C)=O | 111 |
| CC1(C)CC(NC(=O)c2ccccc2F)CC(C)(C)N1 | -12.3 |
| N=C(SC1CC(=O)N(c2cccc3ccccc23)C1=O)N1N=C(c2cccs2)CC1c1ccc(Br)cc1 (stereo not drawn) | 85.7 |
| Cc1cccc(NC(=O)c2ccccc2NC(=O)c2cccs2)c1C | 9.5 |
| CC(NC(=O)c1cc2cc([N+](=O)[O-])ccc2oc1=O)c1ccccc1 (stereo not drawn) | 12.2 |
| COc1cc(/C=C/C(=O)c2ccc(C)cc2)cc(OC)c1OC | 1.6 |
| CCc1ccc(OCC(=O)Nc2ccc(-c3nc4ccccc4o3)c(O)c2)cc1 | 0.8 |
| COC(=O)c1cnn2c1NC(c1ccccc1)CC2C(F)(F)F (stereo not drawn) | 6.5 |
| CCOC(=O)C1=C(C)NC2=C(C(=O)CC(C)(C)C2)C1c1ccc(OC(F)F)cc1 (stereo not drawn) | -0.2 |
| CCOc1cccc(-c2cc(C(=O)N3CCCCCC3)c3ccccc3n2)c1 | -10.2 |
| Cc1ccc(C(=O)NNC(=O)c2ccc3ccccc3c2O)cc1 | 20.5 |
| Cn1c(=O)cc2c3c(c(N4CCCC4)ccc31)C(=O)c1ccccc1-2 | 38.2 |
| CC(=O)Oc1cccc(/C=C2\C=C(c3ccc(C)cc3)OC2=O)c1 | 7 |
| COc1ccc(C(C)N(C)CCC(c2ccccc2)c2ccccc2)cc1OC (stereo not drawn) | 5.7 |

| Structure (SMILES) | displacement [%] |
| --- | --- |
| C/C=C/COC(=O)C1=C(C)NC(=O)NC1c1cc(Cl)c(O)c(OC)c1 (stereo not drawn) | 8.4 |
| C#CCOc1c(Br)cc(/C=C2\C(=O)NC(=O)N(c3ccc(Cl)cc3)C2=O)cc1OC | -0.6 |
| COc1ccc(N)cc1-n1c(C)ccc1C | 42.5 |
| CCN(CC)C(=O)c1cnn(-c2ccccc2)c1NC(=O)c1ccccc1Cl | 9.1 |
| O=C(Nc1cc(-c2nc3ccccc3s2)ccc1Cl)c1ccc([N+](=O)[O-])cc1 | 90.8 |
| O=C(Nc1ccccc1)/C(=C\c1cccc(Br)c1)NC(=O)c1ccccc1 | 4.5 |
| CCOc1ccc(-c2cc(C(=O)Nc3nnc(C)s3)c3ccccc3n2)cc1 | 6.3 |
| Cc1oc2c(CN3CCN(C)CC3)c(O)ccc2c(=O)c1-c1nc2ccccc2s1 | 11.7 |
| Clc1ccc2nc(N/N=C/c3ccc4ncccc4c3)nc(-c3ccccc3)c2c1 | -2.6 |
| Nc1ncc(-c2ccc([N+](=O)[O-])cc2)cn1 | -4.1 |
| CCOc1ccc(Br)cc1/C=C(\C#N)c1nc2ccc(C)cc2[nH]1 | 72.9 |
| Cc1ccc(-c2ccccc2)n1-c1ccc(O)c(C(=O)O)c1 | 20.4 |
| Cc1ccc(OCCOc2ccc(Br)cc2C=C2C(=O)NC(=S)NC2=O)cc1 | -23.5 |
| O=C(Nc1ccc2c(c1)OCCO2)c1cc2ccccc2o1 | -6.3 |
| CC(=O)c1ccc(NC(=O)C2CC(=O)N(C3CCCCC3)C2)cc1 (stereo not drawn) | 11.1 |
| O=C1OC(c2cccc(Cl)c2)=N/C1=C\c1ccc(OC(=O)c2cccc([N+](=O)[O-])c2)cc1 | 71.9 |
| COc1ccc(C2NC(=O)NC(C)=C2C(=O)Nc2cccc(Cl)c2)cc1 (stereo not drawn) | 11.4 |
| O=S(=O)(Nc1ccc(SC(F)F)cc1)c1cccc2cccnc12 | 1.7 |
| CCCCCCCNc1ccc(NC(=O)c2ccccc2)c2c1C(=O)c1ccccc1C2=O | 1.5 |
| COc1cccc(CN2CCN(Cc3cccnc3)CC2)c1 | -13.5 |
